Source: PubChem BioAssay
hgDAF12 agonist = activates the H. glycines DAF-12 receptor ligand-binding domain | activation, % at 6.8 µM | HEK293 GAL4-hgDAF12 UAS-luciferase reporter, agonist luminescence; normalized to butyrate control | hit rate 1.8% among 370,000;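 active means activation above a cutoff set at the mean of all screened compounds plus 3 SD, cut at about 10% in these data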
DAX1 inh-1 = DAX1 (NR0B1) inhibition, primary screen | HEK293T StAR-luciferase reporter, SF-1/DAX-1 repression relief | inhibition, % at 6.8 µM | hit rate 1.1% among 370,000 | AID 652010;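 active means inhibition above the mean over all tested compounds plus 3 SD, cut at about 3.6% in these data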;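 further: higher inhibition means more luminescence from relief of DAX-1 repression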
ssDAF-12 act = activators of S. stercoralis DAF-12 nuclear receptor. hit rate 1% among 370,000. activation, % at 6.8 µM. AID 652126. HEK293 ssDAF-12/GRIP1 lit1-tk-luc reporter, luminescence; % of 3 µM dafachronic acid response;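 active means activation above the mean over all tested compounds plus 3 SD, cut at about 0.9% in these data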
hcDAF-12 act = activates DAF-12 receptor from parasite H. contortus | HEK293 hcDAF-12 lit1-tk-luc reporter, luminescence; 0% DMSO, 100% Δ7-dafachronic acid | activation, % at 6.8 µM | hit rate 1.4% among 370,000;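 active means activation above the mean of all tested compounds plus 3 SD, cut at about 5.5% in these data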
GAA850 FXN act = increases GAA850 frataxin promoter reporter activity; activation, % at 6 µM; AID 540364; HEK293 lucGAA850 FXN promoter luciferase reporter, 24 h; percent of 10 µM SAHA response; hit rate 0.56% among 360,000;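 active means activation above the average of all compounds screened plus 3 SD, cutoff fixed separately per campaign, cut at about 7.5% in these data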
DAX1 inh-2 = inhibitors of human orphan nuclear receptor DAX1 (NR0B1). hit rate 0.99% among 340,000. P51843. inhibition, % at 6.75 µM. AID 504766. HEK293 Gal4-DAX1 luciferase reporter, luminescence;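 active means inhibition above the mean over all tested compounds plus 3 SD, cut at about 4.2% in these data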;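 further: inhibition shows as a rise in luminescence from relieved DAX1 repression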
Target sequence (P51843 207-470 limits assumed): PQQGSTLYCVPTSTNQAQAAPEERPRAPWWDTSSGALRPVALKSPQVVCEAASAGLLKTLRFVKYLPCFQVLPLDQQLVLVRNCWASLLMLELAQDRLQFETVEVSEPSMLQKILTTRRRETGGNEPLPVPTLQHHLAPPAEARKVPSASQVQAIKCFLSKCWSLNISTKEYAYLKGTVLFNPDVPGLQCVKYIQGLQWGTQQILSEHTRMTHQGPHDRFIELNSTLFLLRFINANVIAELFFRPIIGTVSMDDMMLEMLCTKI
DAX1 inh confirm = NR0B1 (human) inhibition, confirmation; shares compounds with DAX1 inh-1; HEK293T StAR-promoter luciferase reporter, SF-1/DAX-1 repression; inhibition, % at 6.8 µM; hit rate 87% among 2,400; AID 652134;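 active means inhibition above the average of every tested compound plus 3 SD, cut at about 3.8% in these data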;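 further: active compounds raise luminescence by relieving repression of the StAR reporter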
SF1 AF2mut Luc = nonselective inhibitor or artifact in SF-1 mutant DAX1 counter-screen; shares compounds with DAX1 inh-1; HEK293 StAR-luciferase, SF-1 AF2 mutant, luminescence; inhibition, % at 6.8 µM; hit rate 78% among 2,400; AID 652136;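 active means inhibition above the mean of all tested compounds plus 3 SD, cut at about 3% in these data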
Numbers stand for hits; i = inactive; nt = no result given. An excerpt weighted towards active compounds, which were near 4.5% of everything screened.

SMILES	hgDAF12 agonist	DAX1 inh-1	ssDAF-12 act	hcDAF-12 act	GAA850 FXN act	DAX1 inh-2	DAX1 inh confirm	SF1 AF2mut Luc
Cc1ccc2c(c1)-c1nc3ccccc3cc1C2=NC1CCCCC1	19	4.8	1.6	13	i	i	4.0	i
Cc1cc(O)c2c(c1)C(=O)c1cc(O)cc(O)c1C2=O	i	i	i	i	i	i	nt	nt
O=c1[nH]c(=O)n([C@H]2C[C@H](O)[C@@H](CO)O2)cc1I	i	5.6	i	i	i	i	14.2	6.1
Nc1c(C(=O)Nc2ccc3c(c2)OCCO3)nnn1Cc1cccc(Cl)c1	i	5.2	i	i	i	i	11.0	4.3
CC(C)(C)NC(=O)C(c1ccc(C#N)cc1)n1c(=O)c(-c2cc3ccccc3[nH]2)nc2ccccc21 (configuration not stated)	i	i	i	i	nt	nt	nt	nt
O=C(Nc1ccc(NC(=O)C2CC2)cc1)c1cccs1	i	7.1	i	i	i	i	8.3	5.3
COc1ccc(OCC(=O)N/N=C(\C)c2ccc(-n3ccnc3)cc2)cc1	i	i	i	i	i	i	nt	nt
O=C(/C=C/c1ccco1)Nc1cccnc1	i	i	i	i	i	i	nt	nt
CC(C)Sc1nnc(NC(=O)c2ccc3c(c2)OCO3)s1	i	5.3	i	i	i	i	7.7	4.4
O=C(Nc1ccc(F)cc1F)c1csc(-c2cccs2)n1	12.7	7.0	2.1	i	i	i	9.3	6.7
Cc1cc(C)c(NN=c2c(=O)c3ccccc3c2=O)c(C)c1	i	i	i	i	i	i	nt	nt
CCOC(=O)c1cnc2c(-c3ccccc3)cnn2c1N	12.0	5.6	i	i	i	i	16.7	11.8
CCc1cccc2c(=O)c(C(=O)N3CCCCCC3)c[nH]c12	i	i	i	i	i	i	nt	nt
CCCC[C@H]1C2CC(OC(=O)NCc3ccc(Cl)cc3)C(C2)[C@H]2CCCCN21 (some centres not stated)	i	i	i	i	nt	nt	nt	nt
CC(C)(N[C@@H](Cc1ccccc1)C(=O)NCC(c1ccccc1)c1ccccc1)C(=O)NC1CCCCC1	i	nt	i	i	nt	nt	nt	nt
O=c1[nH]c(COc2ccc(Br)cc2Cl)nc2ccccc12	i	7.4	i	i	i	i	7.7	4.8
CCc1ccc(CNc2ccc3c(c2)ncn3C)cc1	i	4.6	i	i	i	i	7.9	6.9
Cc1nc2ccc(NC(=O)c3ccc(Cl)nc3)cc2s1	i	i	i	i	i	i	nt	nt
CC(=O)c1cccc(-c2csc(N3CCC(C(N)=O)CC3)n2)c1	i	i	i	i	i	i	nt	nt
Cc1cc(C)nc(NC(=S)NC(=O)c2ccccc2F)n1	i	i	i	i	i	nt	nt	nt
Cc1cnc(NC(=O)/C=C/c2ccc(Br)o2)s1	i	i	i	i	i	i	nt	nt
CSc1nnc(-c2ccccc2SC)o1	i	i	i	i	i	i	nt	nt
CCn1c(=O)n(CC(=O)N2CCC(C)CC2)c(=O)c2ccccc21	i	i	i	i	nt	nt	nt	nt
Cc1ccc(NC(=O)c2ccc3snnc3c2)cc1C	i	6.5	i	i	i	i	9.4	i
O=C(c1ccc(C#Cc2ccccc2)cc1)N1CCC(O)CC1	11	4.9	i	i	nt	nt	7.2	4.1
SMILES	hgDAF12 agonist	DAX1 inh-1	ssDAF-12 act	hcDAF-12 act	GAA850 FXN act	DAX1 inh-2	DAX1 inh confirm	SF1 AF2mut Luc
Cc1cccc(C)c1-n1nnnc1C1c2ccccc2C(=O)N1C1CC1 (configuration not stated)	i	4.9	i	i	nt	nt	i	i
O=C(Nc1nnc(-c2ccccc2)s1)c1ccccc1F	10.6	5.5	i	i	i	i	7.7	5.2
COc1cccc(CNC(=O)CN2CCCc3ccccc32)c1	i	i	i	i	nt	nt	nt	nt
CCc1cccc2c(C(=O)CN3C(=O)NC4(CCc5ccccc54)C3=O)c[nH]c12 (configuration not stated)	i	12.4	i	i	i	i	5.9	i
COc1cc2c(c(OC)c1OC)-c1ccc(OC)c(=O)cc1C(NC(=O)c1ccccc1)CC2 (configuration not stated)	i	4.7	i	i	i	i	15.6	i
CC(=O)Nc1cccc(C(=O)OCC(=O)NC(C)c2ccc(F)cc2)c1 (configuration not stated)	i	i	i	i	i	i	nt	nt
COc1ccc(NC(=O)C2=Cc3ccccc3OC2)cc1	17.9	8.0	1.2	5.8	i	i	17.6	8.2
O=C1[C@@H](C2CCCCC2)[C@@H]2c3ccccc3C=NN2[C@@H]2c3ccccc3C=NN12	i	i	i	i	nt	nt	nt	nt
Cc1ccc2c(C)c(C(=O)Nc3nnc(C)s3)oc2c1	i	i	i	i	i	i	nt	nt
COc1ccc(C2CC(C(F)(F)F)n3ncc(C(=O)O)c3N2)cc1OC (configuration not stated)	i	i	i	i	i	i	nt	nt
COc1ccc(/C(N)=N/OC(=O)C2CCCCC2)cc1OC	i	6.0	i	i	9.0	i	i	3.6
COc1ccc(C(=O)Nc2nnc(SCC(=O)NC3CCCC3)s2)c(OC)c1	10.9	10.4	2.3	i	i	i	8.4	i
CC1CCCN(c2cccc3c2S(=O)(=O)N(Cc2cccc(F)c2)[C@@H](C)[C@H](c2ccccc2)O3)C1 (some centres not stated)	i	i	i	i	nt	nt	nt	nt
CN1CCN(C(=O)c2ccc3c(Cl)c4c(nc3c2)CCCC4)CC1	i	5.8	i	i	i	i	4.8	i
COc1ccc(OC)c(CN2CCN(C(=O)CN3C(=O)NC4(CCCC4)C3=O)CC2)c1	i	4.9	i	i	i	i	i	i
O=C(CCc1nnc(CCCc2ccccc2)o1)NCCc1ccccc1	i	i	i	i	i	i	nt	nt
C#CCN1C(=O)[C@]2(NCCc3c2[nH]c2ccc(OC)cc32)c2ccccc21	i	i	i	i	nt	nt	nt	nt
CC(=O)Nc1ccc(NC(=S)NC(=O)C2CCCC2)cc1	i	4.9	i	i	i	i	i	i
O=C(Nc1ccccc1F)c1ccc(C(=O)c2ccccc2)cc1	11.7	4.7	i	i	i	i	7.0	4.4
COc1ccc(Cn2cc(CN3CC(N4CCN(C5CCN(C)CC5)CC4)CS3(=O)=O)nn2)cc1 (configuration not stated)	i	7.6	i	i	nt	nt	i	i
CC(C)C(C#CC1CC1)NCc1ccc2c(c1)OCO2 (configuration not stated)	i	i	i	i	nt	nt	nt	nt
